Inhibition data for 1 molecule are collected here from ChEMBL document CHEMBL1961873, “Compounds: GSK PKIS; Assays: Nanosyn kinase panel” (2012).

Test [1] has as its target Sphingosine kinase 1 (Homo sapiens) (UniProt Q9NYA1). The following applies: at 1 µM.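 Note: mean SPHK1 inhibition value reported from the GSK PKIS kinase panel screen.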
Test [2] addresses T1, Sphingosine kinase 2 (Homo sapiens) (UniProt Q9NRA0).
T1 sequence (whole entry): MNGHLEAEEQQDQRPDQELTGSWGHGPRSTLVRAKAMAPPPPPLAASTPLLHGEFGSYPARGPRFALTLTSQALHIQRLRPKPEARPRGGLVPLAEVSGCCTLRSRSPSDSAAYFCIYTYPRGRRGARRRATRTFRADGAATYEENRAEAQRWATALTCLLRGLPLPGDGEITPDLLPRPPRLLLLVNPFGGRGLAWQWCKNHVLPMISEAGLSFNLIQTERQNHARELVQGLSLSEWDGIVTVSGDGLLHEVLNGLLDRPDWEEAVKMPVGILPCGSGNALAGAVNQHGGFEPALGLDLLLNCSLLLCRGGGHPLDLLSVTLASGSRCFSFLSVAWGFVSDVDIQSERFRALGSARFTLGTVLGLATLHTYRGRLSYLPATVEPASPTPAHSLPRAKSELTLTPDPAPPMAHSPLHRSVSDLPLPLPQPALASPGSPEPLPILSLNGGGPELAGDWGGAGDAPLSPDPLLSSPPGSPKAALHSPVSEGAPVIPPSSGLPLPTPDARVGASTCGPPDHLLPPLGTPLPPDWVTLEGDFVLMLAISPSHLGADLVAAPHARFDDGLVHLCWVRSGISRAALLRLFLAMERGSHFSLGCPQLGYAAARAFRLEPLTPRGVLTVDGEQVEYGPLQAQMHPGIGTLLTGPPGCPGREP
The following applies: at 0.1 µM.

For test [3], the target named is T1, Sphingosine kinase 2 (Homo sapiens). Conditions: at 1 µM.
The target in test [4] is Casein kinase II subunit alpha (Homo sapiens) (UniProt P68400). The following applies: at 0.1 µM.
For test [5] the target is unchanged. Conditions: at 1 µM.
Test [6] has as its target T2, Inhibitor of nuclear factor kappa-B kinase subunit alpha (Homo sapiens) (UniProt O15111).
T2 sequence (whole entry): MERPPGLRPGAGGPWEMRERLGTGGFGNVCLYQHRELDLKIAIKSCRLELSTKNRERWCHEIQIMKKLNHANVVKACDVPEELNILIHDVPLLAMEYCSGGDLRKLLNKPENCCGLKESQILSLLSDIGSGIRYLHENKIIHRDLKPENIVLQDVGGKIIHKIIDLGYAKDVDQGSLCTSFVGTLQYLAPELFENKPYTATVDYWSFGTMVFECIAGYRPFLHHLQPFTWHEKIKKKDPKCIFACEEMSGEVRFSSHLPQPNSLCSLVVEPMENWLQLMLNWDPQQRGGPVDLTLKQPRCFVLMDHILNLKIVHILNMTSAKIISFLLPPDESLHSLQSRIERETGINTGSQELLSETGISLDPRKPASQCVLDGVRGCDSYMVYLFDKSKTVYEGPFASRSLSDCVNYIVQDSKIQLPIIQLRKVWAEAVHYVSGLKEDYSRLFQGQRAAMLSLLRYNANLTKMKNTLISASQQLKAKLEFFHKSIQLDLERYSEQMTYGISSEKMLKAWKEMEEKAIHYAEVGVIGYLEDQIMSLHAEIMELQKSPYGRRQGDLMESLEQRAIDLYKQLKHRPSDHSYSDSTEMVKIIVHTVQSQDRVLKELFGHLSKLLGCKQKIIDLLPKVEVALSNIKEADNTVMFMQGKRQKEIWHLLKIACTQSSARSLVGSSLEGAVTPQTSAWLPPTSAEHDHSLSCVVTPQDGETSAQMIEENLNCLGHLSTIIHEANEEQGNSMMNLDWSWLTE
Conditions: at 0.1 µM.

For test [7], the target named is T2, Inhibitor of nuclear factor kappa-B kinase subunit alpha (Homo sapiens). The following applies: at 1 µM.
For test [8], the target named is T3, Inhibitor of nuclear factor kappa-B kinase subunit beta (Homo sapiens) (UniProt O14920).
T3 sequence (whole entry): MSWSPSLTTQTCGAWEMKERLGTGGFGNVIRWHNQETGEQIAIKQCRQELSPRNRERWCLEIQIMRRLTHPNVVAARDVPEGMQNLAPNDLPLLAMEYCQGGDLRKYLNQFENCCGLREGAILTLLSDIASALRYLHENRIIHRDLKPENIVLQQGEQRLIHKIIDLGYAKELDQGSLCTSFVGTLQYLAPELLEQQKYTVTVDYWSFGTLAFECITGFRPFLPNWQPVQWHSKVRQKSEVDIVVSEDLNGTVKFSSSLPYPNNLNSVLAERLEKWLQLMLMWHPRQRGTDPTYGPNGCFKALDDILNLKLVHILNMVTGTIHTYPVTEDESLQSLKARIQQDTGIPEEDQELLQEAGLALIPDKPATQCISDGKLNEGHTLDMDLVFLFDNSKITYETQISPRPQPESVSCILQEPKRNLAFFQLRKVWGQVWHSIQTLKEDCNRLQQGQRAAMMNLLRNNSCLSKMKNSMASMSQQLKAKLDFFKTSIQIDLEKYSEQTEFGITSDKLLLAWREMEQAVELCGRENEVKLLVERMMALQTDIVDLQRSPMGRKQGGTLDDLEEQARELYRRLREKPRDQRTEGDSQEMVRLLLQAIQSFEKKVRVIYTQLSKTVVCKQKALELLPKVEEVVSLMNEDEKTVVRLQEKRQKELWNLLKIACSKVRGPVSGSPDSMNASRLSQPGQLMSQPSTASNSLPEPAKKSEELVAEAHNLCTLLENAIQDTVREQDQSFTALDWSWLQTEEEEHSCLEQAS
Conditions: at 0.1 µM.

Test [9] addresses T3, Inhibitor of nuclear factor kappa-B kinase subunit beta (Homo sapiens). Conditions: at 1 µM.
The target of test [10] is T4, Inhibitor of nuclear factor kappa-B kinase subunit epsilon (Homo sapiens) (UniProt Q14164).
T4 sequence (whole entry): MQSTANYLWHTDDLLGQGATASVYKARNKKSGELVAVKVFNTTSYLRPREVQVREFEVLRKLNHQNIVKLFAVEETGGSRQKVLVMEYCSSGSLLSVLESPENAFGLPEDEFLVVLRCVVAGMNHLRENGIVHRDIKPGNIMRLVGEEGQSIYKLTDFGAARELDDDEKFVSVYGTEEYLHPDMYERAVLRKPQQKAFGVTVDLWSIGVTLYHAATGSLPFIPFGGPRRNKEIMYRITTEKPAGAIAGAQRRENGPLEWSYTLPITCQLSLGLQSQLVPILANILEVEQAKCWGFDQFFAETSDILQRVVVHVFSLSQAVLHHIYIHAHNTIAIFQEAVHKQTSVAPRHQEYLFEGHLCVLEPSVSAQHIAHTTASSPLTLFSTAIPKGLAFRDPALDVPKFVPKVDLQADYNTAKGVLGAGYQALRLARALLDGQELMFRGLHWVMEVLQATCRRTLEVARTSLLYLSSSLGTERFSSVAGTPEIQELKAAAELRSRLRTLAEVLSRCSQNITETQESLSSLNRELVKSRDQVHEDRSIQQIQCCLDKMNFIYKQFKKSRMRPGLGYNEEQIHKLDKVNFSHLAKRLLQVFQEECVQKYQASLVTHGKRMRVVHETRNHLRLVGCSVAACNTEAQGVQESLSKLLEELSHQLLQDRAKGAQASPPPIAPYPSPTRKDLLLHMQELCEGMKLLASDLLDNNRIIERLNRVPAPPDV
Conditions: at 0.1 µM.

Test [11] has as its target T4, Inhibitor of nuclear factor kappa-B kinase subunit epsilon (Homo sapiens). The following applies: at 1 µM.
Test [12] has as its target T5, Serine/threonine-protein kinase Nek1 (Homo sapiens) (UniProt Q96PY6).
T5 sequence (whole entry): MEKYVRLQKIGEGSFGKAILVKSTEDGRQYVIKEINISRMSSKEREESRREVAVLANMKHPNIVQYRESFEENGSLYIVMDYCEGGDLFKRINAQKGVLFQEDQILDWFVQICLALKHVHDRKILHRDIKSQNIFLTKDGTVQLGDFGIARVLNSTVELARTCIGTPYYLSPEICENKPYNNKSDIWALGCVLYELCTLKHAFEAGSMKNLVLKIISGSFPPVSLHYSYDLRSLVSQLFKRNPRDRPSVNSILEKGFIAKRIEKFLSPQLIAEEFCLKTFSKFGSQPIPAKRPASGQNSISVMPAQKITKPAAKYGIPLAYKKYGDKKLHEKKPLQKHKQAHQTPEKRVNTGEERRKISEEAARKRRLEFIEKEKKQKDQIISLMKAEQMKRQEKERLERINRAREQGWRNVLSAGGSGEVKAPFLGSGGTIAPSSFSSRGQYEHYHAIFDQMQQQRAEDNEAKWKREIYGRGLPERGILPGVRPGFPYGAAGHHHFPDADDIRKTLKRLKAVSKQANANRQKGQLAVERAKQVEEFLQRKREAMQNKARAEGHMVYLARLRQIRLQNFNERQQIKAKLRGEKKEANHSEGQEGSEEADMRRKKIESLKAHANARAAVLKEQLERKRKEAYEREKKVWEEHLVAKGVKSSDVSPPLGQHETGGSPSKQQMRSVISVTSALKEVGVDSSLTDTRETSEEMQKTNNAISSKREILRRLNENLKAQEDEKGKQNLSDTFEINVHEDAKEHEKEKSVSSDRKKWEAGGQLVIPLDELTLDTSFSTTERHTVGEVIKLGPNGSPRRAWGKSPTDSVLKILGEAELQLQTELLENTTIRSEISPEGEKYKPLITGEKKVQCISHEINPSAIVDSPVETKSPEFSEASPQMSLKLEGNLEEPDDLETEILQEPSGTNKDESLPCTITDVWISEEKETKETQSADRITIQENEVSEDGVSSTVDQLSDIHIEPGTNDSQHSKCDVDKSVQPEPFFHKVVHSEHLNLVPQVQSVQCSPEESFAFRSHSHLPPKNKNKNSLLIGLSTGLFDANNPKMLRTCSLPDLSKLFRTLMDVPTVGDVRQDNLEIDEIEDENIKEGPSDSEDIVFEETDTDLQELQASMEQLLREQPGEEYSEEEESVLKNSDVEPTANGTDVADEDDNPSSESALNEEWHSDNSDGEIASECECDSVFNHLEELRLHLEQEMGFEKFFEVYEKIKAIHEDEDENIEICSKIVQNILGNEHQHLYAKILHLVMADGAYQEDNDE
The following applies: at 0.1 µM.

The target of test [13] is T5, Serine/threonine-protein kinase Nek1 (Homo sapiens). Conditions: at 1 µM.
Test [14] deals with T6, Serine/threonine-protein kinase Nek2 (Homo sapiens) (UniProt P51955).
T6 sequence (whole entry): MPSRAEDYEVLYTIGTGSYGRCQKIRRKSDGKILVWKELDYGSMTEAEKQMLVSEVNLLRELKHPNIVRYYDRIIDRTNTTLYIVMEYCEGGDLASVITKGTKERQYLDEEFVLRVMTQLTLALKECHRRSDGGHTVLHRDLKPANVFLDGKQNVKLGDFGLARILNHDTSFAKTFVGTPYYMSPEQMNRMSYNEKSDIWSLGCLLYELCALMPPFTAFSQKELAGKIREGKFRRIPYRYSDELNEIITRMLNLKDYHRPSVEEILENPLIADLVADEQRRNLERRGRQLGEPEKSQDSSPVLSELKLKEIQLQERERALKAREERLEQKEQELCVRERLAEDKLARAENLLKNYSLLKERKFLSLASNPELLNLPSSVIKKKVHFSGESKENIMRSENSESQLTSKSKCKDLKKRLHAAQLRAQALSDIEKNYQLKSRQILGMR
The following applies: at 0.1 µM.

The target in test [15] is T6, Serine/threonine-protein kinase Nek2 (Homo sapiens). Conditions: at 1 µM.
Test [16] has as its target Serine/threonine-protein kinase Nek6 (Homo sapiens) (UniProt Q9HC98). The following applies: at 0.1 µM.
The target is the same in test [17]. The following applies: at 1 µM.
Test [18] deals with Serine/threonine-protein kinase Nek7 (Homo sapiens) (UniProt Q8TDX7). Conditions: at 0.1 µM.
Test [19] has the same target. The following applies: at 1 µM.
For test [20], the target named is T7, Serine/threonine-protein kinase Nek9 (Homo sapiens) (UniProt Q8TD19).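 Note: reported value is the mean percent inhibition of NEK9.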
T7 sequence (whole entry): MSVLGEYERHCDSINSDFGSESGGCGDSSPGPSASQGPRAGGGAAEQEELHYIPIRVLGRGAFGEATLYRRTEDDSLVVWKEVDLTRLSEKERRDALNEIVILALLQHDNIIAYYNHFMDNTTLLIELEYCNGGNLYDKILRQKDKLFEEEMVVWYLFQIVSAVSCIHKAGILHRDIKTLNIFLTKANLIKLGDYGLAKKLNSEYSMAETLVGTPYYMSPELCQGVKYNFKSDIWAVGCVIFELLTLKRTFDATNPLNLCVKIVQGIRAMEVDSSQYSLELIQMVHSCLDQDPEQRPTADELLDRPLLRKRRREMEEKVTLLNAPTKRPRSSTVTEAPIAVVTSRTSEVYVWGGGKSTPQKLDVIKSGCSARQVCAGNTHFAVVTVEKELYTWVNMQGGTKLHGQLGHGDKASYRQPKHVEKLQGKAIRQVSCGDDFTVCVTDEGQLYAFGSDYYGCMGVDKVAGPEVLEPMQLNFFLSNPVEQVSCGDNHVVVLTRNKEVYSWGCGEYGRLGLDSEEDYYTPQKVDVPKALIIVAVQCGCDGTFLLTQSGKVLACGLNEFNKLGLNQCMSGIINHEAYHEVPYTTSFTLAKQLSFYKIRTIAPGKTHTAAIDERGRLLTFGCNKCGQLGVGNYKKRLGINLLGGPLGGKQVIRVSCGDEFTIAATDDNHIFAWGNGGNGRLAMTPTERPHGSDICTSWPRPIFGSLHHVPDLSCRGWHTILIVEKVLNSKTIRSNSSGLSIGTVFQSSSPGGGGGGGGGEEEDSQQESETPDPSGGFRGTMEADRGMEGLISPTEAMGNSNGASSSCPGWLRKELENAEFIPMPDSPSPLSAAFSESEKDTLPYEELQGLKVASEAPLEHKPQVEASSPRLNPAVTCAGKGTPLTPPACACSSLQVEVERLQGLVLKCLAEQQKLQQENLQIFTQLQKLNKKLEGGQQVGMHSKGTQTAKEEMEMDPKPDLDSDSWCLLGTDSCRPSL
Conditions: at 0.1 µM.

Casein kinase II subunit alpha (Homo sapiens), sequence (P68400 whole entry, looked up): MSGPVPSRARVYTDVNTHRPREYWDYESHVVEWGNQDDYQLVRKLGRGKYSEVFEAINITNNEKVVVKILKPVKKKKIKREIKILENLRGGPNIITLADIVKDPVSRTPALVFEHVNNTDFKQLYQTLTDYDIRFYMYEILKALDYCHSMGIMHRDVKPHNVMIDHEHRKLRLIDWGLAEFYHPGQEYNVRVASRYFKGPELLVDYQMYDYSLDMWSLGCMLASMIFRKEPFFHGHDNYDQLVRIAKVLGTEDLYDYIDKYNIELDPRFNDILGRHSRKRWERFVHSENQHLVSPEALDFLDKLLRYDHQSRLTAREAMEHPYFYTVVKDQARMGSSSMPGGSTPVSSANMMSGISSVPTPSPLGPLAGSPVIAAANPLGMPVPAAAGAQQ
Serine/threonine-protein kinase Nek7 (Homo sapiens), sequence (Q8TDX7 whole entry, looked up): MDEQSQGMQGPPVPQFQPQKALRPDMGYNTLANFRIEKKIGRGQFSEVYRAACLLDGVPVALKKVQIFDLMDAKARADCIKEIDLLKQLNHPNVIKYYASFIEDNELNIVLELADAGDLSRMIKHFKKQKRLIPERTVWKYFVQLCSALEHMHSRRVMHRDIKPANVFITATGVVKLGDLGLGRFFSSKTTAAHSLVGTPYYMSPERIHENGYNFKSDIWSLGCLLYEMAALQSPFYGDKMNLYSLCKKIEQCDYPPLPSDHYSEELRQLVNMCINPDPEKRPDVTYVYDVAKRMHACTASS
Serine/threonine-protein kinase Nek6 (Homo sapiens), sequence (Q9HC98 whole entry): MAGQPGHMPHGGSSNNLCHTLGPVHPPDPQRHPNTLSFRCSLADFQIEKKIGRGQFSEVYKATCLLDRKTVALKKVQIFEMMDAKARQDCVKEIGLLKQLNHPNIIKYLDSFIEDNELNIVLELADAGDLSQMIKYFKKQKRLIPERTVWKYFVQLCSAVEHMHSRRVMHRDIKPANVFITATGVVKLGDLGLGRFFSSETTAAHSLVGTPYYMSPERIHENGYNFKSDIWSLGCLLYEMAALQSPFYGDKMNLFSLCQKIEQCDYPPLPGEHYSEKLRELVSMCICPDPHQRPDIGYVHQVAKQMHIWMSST
Sphingosine kinase 1 (Homo sapiens), sequence (Q9NYA1 whole entry): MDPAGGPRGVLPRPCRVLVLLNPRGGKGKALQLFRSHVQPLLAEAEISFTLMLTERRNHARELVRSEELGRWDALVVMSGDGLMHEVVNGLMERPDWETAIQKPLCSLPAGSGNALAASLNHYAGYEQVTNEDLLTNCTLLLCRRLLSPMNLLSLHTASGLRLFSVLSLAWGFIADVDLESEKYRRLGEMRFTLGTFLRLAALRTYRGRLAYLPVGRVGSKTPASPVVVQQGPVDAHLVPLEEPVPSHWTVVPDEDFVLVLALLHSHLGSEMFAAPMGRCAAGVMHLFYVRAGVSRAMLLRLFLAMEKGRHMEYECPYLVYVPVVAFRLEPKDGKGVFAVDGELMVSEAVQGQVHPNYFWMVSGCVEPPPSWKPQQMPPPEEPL

The inhibition is the relative decrease from the control value, in per cent. In the case of `COc1cc2ncn(-c3cc(OCc4ccccc4C(F)(F)F)c(C(=O)N(C)C)s3)c2cc1OC`, the inhibition is -3.72% in test [1]; 0.13% in [2]; -2.18% in [3]; -0.24% in [4]; 2.74% in test [5]; 5.36% in [6]. Also, the inhibition was 2.95% in [7]; -0.51% in [8]; 0.42% in [9]; 0.86% in test [10]; 2.1% in test [11]; 0.82% in test [12]. The inhibition in test [13] was 4.81%; in test [14], 0.75%; in test [15] it was 2.7%; in test [16], 1.08%; in test [17], -2.22%; in test [18] it was 2.1%. Moreover, the inhibition in test [19] worked out at 0.24%; in test [20] it was 0.62%.
